According to PMC9574860, “Chemical Toolkit for PARK7: Potent, Selective, and High-Throughput” (Journal of Medicinal Chemistry, 2022):
Screen size: about 7,900 compounds; about 400 (5.1%) showed an effect of 50% or more. The sample as a whole holds a higher share of strong results than the screen did.

What follows are compounds tested against Parkinson's disease protein 7 (PARK7/DJ1) (human, UniProt Q99497) (assay: primary screen, percent inhibition; read as competition with a fluorescent probe by fluorescence polarization; higher = more effect of the substance). Conditions: 100 µM.
Chain of Parkinson's disease protein 7 (PARK7/DJ1) (Q99497 whole entry, looked up, the tested form may be a part): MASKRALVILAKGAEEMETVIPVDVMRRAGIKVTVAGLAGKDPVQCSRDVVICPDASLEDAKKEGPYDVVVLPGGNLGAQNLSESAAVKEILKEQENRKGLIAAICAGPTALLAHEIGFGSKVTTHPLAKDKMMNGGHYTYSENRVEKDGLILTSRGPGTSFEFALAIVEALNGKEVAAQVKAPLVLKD
Description: The screen was conducted using the conditions as described above in 1536-well plates (Corning 3724) with a reaction volume of 8 μL per well. The compound library containing 7887 covalent fragments was purchased at Enamine Ltd. and received as 100 mM DMSO stocks in 384 well LDV Echo plates (Labcyte LP-0200). Stock solutions of 0.26 μM PARK7 and 80 nM JYQ-107 were prepared. Using a Labcyte Echo550 acoustic dispenser, 8 nL of the DMSO stock solution of the library compounds was transferred from the source plates into the empty 1536-well screening plates to obtain a 100 μM final compound concentration. Next, PARK7 (6 μL, final concentration 0.2 μM) was dispensed using a Biotek MultiflowFX liquid dispenser and incubated for 2 h, followed by dispensing the probe JYQ-107 (2 μL, final concentration 20 nM). After 2 h incubation, the FP signal was recorded on a BMG Labtech PHERAstar plate reader (λex/em 480/520 nm). The relative loss of FP signal compared with reference controls was used to calculate the remaining enzyme activity.

| Structure (SMILES) | Inhibition % [%] |
| --- | --- |
| O=C1CCC(CC(=O)Nc2cccc(S(=O)(=O)F)c2)CC1 | 98.3 |
| CN(C(=O)CCl)c1ccc([N+](=O)[O-])cc1 | 93.5 |
| Cc1cc(C(=O)CCl)c(C)[nH]1 | 98.2 |
| COC(=O)c1ccc(CS(=O)(=O)F)cc1 | 7.95 |
| O=C(Nc1ccncc1)N1CCC(C2OCCO2)CC1 | 9.17 |
| O=C(CCl)NC(=O)Nc1ccc2c(c1)OCCO2 | 7.05 |
| O=C(CCl)c1ccc(Cl)s1 | 94.6 |
| C=CC(=O)NC1CCCCNC1=O (stereo not shown) | 3.54 |
| CC(NC(=O)CCl)c1ccc(Cl)cc1 (stereo not shown) | 6.77 |
| CC(C)N(C)C(=O)CCc1ccc(S(=O)(=O)F)cc1 | 4.68 |
| Cc1ccc(NC(=O)CCl)cc1I | 81.5 |
| O=C(N1CCc2[nH]c3ccc(F)cc3c2C1)n1ccnc1 | 36.3 |
| O=C(NCC1CCC(O)C1)c1cc(B(O)O)ccc1F (stereo not shown) | 1.49 |
| COc1ccc(B2OC(C)(C)C(C)(C)O2)c(N)c1 | 56 |
| O=C(CCl)NCc1ccc(F)cc1C(F)(F)F | 13.5 |
| O=c1onc(-c2cnccn2)n1Cc1cccc(F)c1 | -2.87 |
| N#CC(=Cc1ccccc1)C(=O)N1CCC(C(N)=O)CC1 | 9.67 |
| c1cc(OCC2CO2)c2cc[nH]c2c1 (stereo not shown) | -2.42 |
| CN(Cc1ccccc1Br)C(=O)CCl | 93.9 |
| C=CC(=O)Nc1ccc2occc2c1 | 9.28 |
| COc1cc(C)c(C(C)NC(=O)CCl)cc1OC (stereo not shown) | 3.84 |
| CCOc1ccc(S(=O)(=O)n2nc(C)cc2C)cc1C | 7.03 |

| Structure (SMILES) | Inhibition % [%] |
| --- | --- |
| NC(=O)c1cc(-c2ccccc2)sc1NC(=O)CCl | 79.3 |
| O=c1[nH]c(=O)n(C2CC2)c2nc(C3CC3)nc(S)c12 | 3.15 |
| Cc1cc(C)cc(NC(=O)CCl)c1 | 11.3 |
| COCc1cccnc1C#N | 2.34 |
| O=c1onc(-c2cccnc2)n1C1C=CCCC1 (stereo not shown) | 54.8 |
| Cc1cc(C(=O)CCl)c(F)cc1F | 5.96 |
| N#Cc1ccc(N2CCc3sccc3C2)cn1 | 27.1 |
| Cn1c(=O)c2c(nc(Cl)n2CCS(=O)(=O)F)n(C)c1=O | 3.18 |
| N#CSc1ccc(NC(=O)CCl)c(F)c1 | 72 |
| CC(C)(C)OC(=O)N1CCCC(S(=O)(=O)F)C1 (stereo not shown) | 10.7 |
| Cl.O=C(CCl)c1csc(N2CCCCC2)n1 | 2.02 |
| Cn1ccc(C(=O)CCl)c1 | 49 |
| O=C(NCCCS(=O)(=O)F)OCc1ccccc1 | 95.8 |
| O=S(=O)(F)c1ccc(S(=O)(=O)Nc2ccsc2)cc1 | 27.7 |
| N#Cc1nccnc1SC1CCCC1 | 6.92 |
| C=CC(=O)NCC1CC(C)OC(C)C1 (stereo not shown) | 11.1 |
| Cl.O=C(CCl)N1CCN(c2cccc(Cl)c2)CC1 | 44.3 |
| CN(CCC1CCOCC1)c1nc2ccccn2c1C#N | 5.08 |
| Cc1cc(C=C(C#N)C(N)=O)c(C)n1Cc1ccco1 | 7.44 |
| Cn1ccnc1C(=O)CCl | 32.3 |
| O=C(Nc1cccc(S(=O)(=O)F)c1)C1CCCC1 | 99.8 |
| COc1cc(F)ccc1N1CCN(C2CCOC2=O)CC1 (stereo not shown) | 7.6 |

| Structure (SMILES) | Inhibition % [%] |
| --- | --- |
| CC1(C)OB(Cc2cc(F)cc(F)c2)OC1(C)C | 6.97 |
| O=C(CCl)N(Cc1ccco1)CC(F)(F)F | 11.9 |
| CC(c1ccccc1)N(C)C(=O)Cn1cnc(C#N)n1 (stereo not shown) | 7.46 |
| O=S(=O)(F)c1ccc(Nc2ccc(F)cc2)nc1 | 2.34 |
| N#Cc1nc(-c2ccc(Cl)cc2Cl)oc1N | -2.51 |
| COc1ccc(S(N)(=O)=O)cc1NC(=O)CCl | 2.41 |
| CC(=O)c1ccc(N2CCN(C(=O)CCl)CC2)c(F)c1 | 11 |
| O=C(CCCl)NC1CCCCC1 | 3.8 |
| Sc1nc2ccccc2nc1S | 8.25 |
| O=C(Nc1ccccc1)NC1CN(c2ccccc2)C1=O (stereo not shown) | 5.74 |
| CNC(=O)C(NC(=O)CCl)c1ccccc1 (stereo not shown) | 8.83 |
| Cl.Nc1cccc2cc(S(=O)(=O)F)ccc12 | 65.6 |
| CCN(C(=O)CCl)c1nc2ccccc2s1 | 24.6 |
| COC(=O)c1cc(B2OC(C)(C)C(C)(C)O2)c(C)cn1 | 4.59 |
| CN(CC(=O)Nc1ccccc1Cl)C(=O)CCl | 42.3 |
| C=CC(=O)NCC1CCC2(COC(C)C2)O1 (stereo not shown) | 2.62 |
| CC1(C)OB(c2cccc3c2CCO3)OC1(C)C | 9.99 |
| O=C(CCl)N(C1CCCC1)C1CCS(=O)(=O)C1 (stereo not shown) | 7.16 |
| C=CC(=O)Nc1ccc(Br)cc1 | 6.59 |
| O=C1OCCC1N1CCN(C(=O)c2cccs2)CC1 (stereo not shown) | 9.27 |
